# Screening data from PubChem BioAssay.
# Most compounds without a hit are left out; they make up all but 0.97% or so of the library.
# NTR1 agonist: agonists of human neurotensin receptor NTR1 | P30989 | NTR1-U2OS beta-arrestin-GFP spot imaging, agonist mode | activation, % at 20 µM | 330,000 compounds, 0.17% hits;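 active = activation at or above 40% of the spot to cytoplasm intensity ratio, with at least 20 cells analyzed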;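 note: 0% = DMSO without peptide and 100% = 100 nM NTR1 peptide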
# Target sequence (P30989 whole entry, looked up): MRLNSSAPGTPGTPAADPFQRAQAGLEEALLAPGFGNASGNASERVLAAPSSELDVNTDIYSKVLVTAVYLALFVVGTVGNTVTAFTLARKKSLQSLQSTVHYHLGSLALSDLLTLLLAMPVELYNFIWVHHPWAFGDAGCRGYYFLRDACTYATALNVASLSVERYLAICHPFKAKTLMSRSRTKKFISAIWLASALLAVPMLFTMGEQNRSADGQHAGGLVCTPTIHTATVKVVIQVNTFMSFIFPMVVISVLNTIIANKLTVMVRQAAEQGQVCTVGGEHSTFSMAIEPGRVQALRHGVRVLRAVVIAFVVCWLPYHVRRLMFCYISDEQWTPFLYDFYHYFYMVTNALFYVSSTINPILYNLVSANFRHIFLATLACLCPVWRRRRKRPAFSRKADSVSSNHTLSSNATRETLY
# TLR4-MyD88 BLA: blocks binding of human TLR4 to MyD88 | O00206+Q99836 | inhibition, % at 8.4 µM | 200,000 compounds, 0.18% hits | HeLa CL3-4 TLR4/MyD88 BLA complementation, FRET ratio; in the data active = inhibition above about 25%;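 note: 0% = vehicle and 100% = reference inhibitor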
# NOD2-RIPK2 inh: blocks binding of human NOD2 to RIPK2; CHO BLA complementation NOD2-RIPK2, CCF4 ratio; inhibition, % at 4.98 µM; 360,000 compounds, 0.38% hits; in the data active = inhibition above about 21%;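 note: 0% = vehicle only and 100% = reference blocker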
# B2AR ag: human beta-2 adrenergic receptor agonism by FAP; AID 504454; 340,000 compounds, 0.43% hits; response, % (test concentration not listed); Am2.2-beta2AR cells, FAP receptor internalization, flow cytometry;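 active = response above a set limit, near 3 SD of response in nonfluorescent compounds, cut at about 42% in these data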
# A1 inh: inhibitors of the anti-apoptotic protein A1, read as caspase activation; MEF A1-2A-BIM cells, Caspase-Glo 3/7 luminescence, 3 h; percent of clofoctol response, vehicle zero; caspase activation, % (test concentration not listed); 330,000 compounds, 0.066% hits; AID 2462;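 active = over half of replicate activation scores above 10%, or exactly half above 10 with the replicate mean above 10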
# TLR9-MyD88 inh: inhibitors of human TLR9-MyD88 binding; AID 504734; Q9NR96+Q99836; CHO BLA complementation TLR9-MyD88, CCF4 FRET ratio; inhibition, % at 4.98 µM; 340,000 compounds, 0.21% hits;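 active = inhibition above the mean over all tested compounds plus 3 SD, cut at about 21% in these data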;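 note: 0% = DMSO only wells and 100% = clavulanate BLA inhibitor control wells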
# NOD2 RIPK2 conf: confirmation of human NOD2-RIPK2 interaction inhibitors | shares compounds with NOD2-RIPK2 inh | CHO cells, NOD2-RIPK2 BLA complementation, CCF4 FRET | inhibition, % at 4.98 µM | 1,200 compounds, 70% hits | AID 624370;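 active = mean inhibition across replicates above a set limit taken from the earlier primary screen, cut at about 21% in these data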;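 note: 0% = DMSO-only wells and the high end = clavulanate BLA-blocked wells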
# BLA counter: hits BLA reporter in NOD2-RIPK2 inhibitor counterscreen | shares compounds with NOD2-RIPK2 inh | CHO BLA reporter, CCF4 FRET ratio | inhibition, % at 4.98 µM | 1,200 compounds, 57% hits | AID 624371;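 active = mean inhibition above the low-control mean inhibition plus three low-control SD, cut at about 11% in these data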;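 note: 0% = DMSO only wells and 100% = clavulanate high control wells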
# Active calls of the source: *; . = no result given.
SMILES,NTR1 agonist,TLR4-MyD88 BLA,NOD2-RIPK2 inh,B2AR ag,A1 inh,TLR9-MyD88 inh,NOD2 RIPK2 conf,BLA counter
CC(C)(C)NC(=O)C(c1ccccc1F)n1c(=O)c(-c2cc3ccccc3[nH]2)nc2ccccc21 (stereo not given),.,.,50.3*,.,.,.,46.3*,67.7*
CCN(C(=O)c1cn(C)c(=O)c2ccccc12)c1ccccc1F,0.6,.,-16.6,-2.5,0.2,14.3,.,.
CCOc1ccccc1C=NNC(=O)C(=O)NN=Cc1ccccc1OCC,.,.,24.1*,3.3,.,-4.6,-10.2,-8.9
COc1cc(NC(=O)Cn2c(C)cc3ccccc3c2=O)cc(OC)c1OC,-0.1,0.7,32.2*,-3.3,1.2,-2.0,5.8,-1.9
COc1ccc(OCC(=O)N2CCN(C(=O)c3cccc4ccccc34)CC2)cc1,0.7,-4.4,2.1,4.6,0.5,-6.0,.,.
COC(=O)c1ccc2c(c1)C(C)(C)C(/C=C/c1ccc(OC)c(OC)c1OC)=[N+]2C,38.1,14.7,26.4*,57.1*,0.5,2.1,87.7*,5.9
COc1ccc(NC(=O)C(c2ccccc2F)n2c(=O)c(-c3cc4ccccc4[nH]3)nc3ccccc32)cc1 (stereo not given),.,.,50.3*,.,.,.,46.6*,68.5*
CCCCCNC(=O)C(c1cccc2ccccc12)n1c(=O)c(-c2ccccc2)nc2ccccc21 (stereo not given),.,.,-14.6,.,.,.,.,.
Cc1cccc(NCc2nc(SCC(=O)Nc3ccccc3)n[nH]2)c1,0.1,.,-4.9,-1.3,0.5,-6.0,.,.
O=C(NCc1ccccc1)C(c1ccncc1)n1c(=O)c(-c2cc3ccccc3[nH]2)nc2ccccc21 (stereo not given),.,.,54.0*,.,.,.,50.6*,67.1*
O=[N+]([O-])c1ccc(Sc2ccncn2)c([N+](=O)[O-])c1,.,.,24.4*,.,.,12.5,23.0*,-1.3
N#Cc1c(C(F)(F)F)cc(-c2ccco2)nc1SCc1ccncc1,1.4,13.3,29.4*,-12.8,0.5,18.3,-3.1,-1.8
O=CN1CCN(C2CC(=O)N(c3ccc(Br)cc3)C2=O)CC1 (stereo not given),0.6,3.6,0.8,2.9,-0.2,-22.2,.,.
CN1CCCC(OC(=O)c2cc(Cl)ccc2Cl)C1 (stereo not given),0.5,-7.3,8.1,4.1,0.5,-98.2,.,.
CC(NC(=O)c1cc(COc2ccccc2)on1)c1nccs1 (stereo not given),-0.6,.,-10.9,1.0,-1.0,-6.5,.,.
COc1ccc(NC(=O)C2CCCN(S(=O)(=O)c3ccc(-n4cnnn4)cc3)C2)cc1 (stereo not given),-0.1,.,-5.4,17.1,-0.3,-9.0,.,.
O=C1[C@@H]2C(Cc3ccc(O)cc3)NC3(C(=O)Nc4ccc(F)cc43)[C@@H]2C(=O)N1c1ccccc1 (stereo not given in full),0.2,-9.6,-5.2,-3.0,0.0,-5.8,.,.
CC1=NN(C(N)=S)C(=O)C1N=Nc1ccccc1O (stereo not given),-1.2,.,1.0,10.5,-2.1,8.7,.,.
Clc1nc2c(-c3ccccc3)nnn2c2ccccc12,24.1,.,24.1*,13.9,-5.1,19.7,80.5*,61.8*
CCOc1ccc2cc(C(=O)NCc3ccccc3)c(=N)oc2c1,11.1,.,-4.4,19.7,0.9,3.6,.,.
O=S(=O)(c1ccc(NCCc2c[nH]c3ccccc23)nc1)N1CCOCC1,0.8,-5.0,8.2,0.1,1.0,1.1,.,.
CCCCCNC(=O)C(CCc1ccccc1)n1c(=O)c(-c2cc3ccccc3[nH]2)nc2ccccc21 (stereo not given),.,.,43.9*,.,.,.,41.3*,66.0*
CCOC(=O)COc1cccc2c(=O)n(CC(=O)NCc3ccccc3)ccc12,3.5,.,5.5,19.0,1.0,13.1,.,.
Cc1ccc2c(c1)/C(=N/N1C(=O)c3ccccc3C1=O)C(=O)N2,0.5,-1.7,-9.4,-4.5,0.3,4.9,.,.
Cc1ccccc1N1CCN(C(=S)c2ccccc2)CC1,4.0,-30.0,24.1*,0.4,0.4,2.6,-2.9,-1.5
SMILES,NTR1 agonist,TLR4-MyD88 BLA,NOD2-RIPK2 inh,B2AR ag,A1 inh,TLR9-MyD88 inh,NOD2 RIPK2 conf,BLA counter
COc1ccc(OC)c(C2C(C(=O)c3ccco3)=C(O)C(=O)N2CC2CCCO2)c1 (stereo not given),1.2,.,21.1*,-6.2,-0.1,7.1,1.3,-0.1
Cc1cc(NC(=O)CCCS(=O)(=O)c2nc(-c3cccs3)cc(C(F)(F)F)n2)no1,15.7,23.1,67.6*,39.4,0.6,20.2,43.4*,15.2*
CCCCN(C(=O)c1cccc(-n2cccc2)c1)c1c(N)n(Cc2ccccc2)c(=O)[nH]c1=O,0.9,.,-6.2,3.0,2.1,5.7,.,.
COc1ccc(C(=O)NNC(=O)c2cc3ccccc3cc2O)cc1,0.2,.,31.4*,6.4,-1.5,10.2,4.6,7.5
CC(=O)Nc1cccc(-c2ccnc3c2CC(C)(C(=O)NCc2ccncc2)O3)c1 (stereo not given),.,.,21.3*,.,.,.,3.8,-0.8
CCCCCNC(=O)C(c1ccccc1)n1c(=O)c(-c2cc3ccccc3[nH]2)nc2ccccc21 (stereo not given),.,.,46.3*,.,.,.,40.1*,63.9*
CCOC(=O)C1(C)CCCN1C(=O)c1c(F)cccc1F (stereo not given),.,.,0.4,.,.,.,.,.
CCOc1ccc(/C=C(\C#N)C(=O)c2c(C)[nH]c3ccccc23)cc1OC,13.0,-17.4,21.8*,-0.7,-0.8,-8.2,2.3,-5.7
COc1ccc(/C=N/Nc2nc(-c3cccc(S(=O)(=O)N4CCCC4)c3)cs2)cc1OC,-0.1,-4.0,-8.9,7.1,0.3,-9.5,.,.
Cc1cc(C(F)(F)F)nn2cnnc12,3.4,-7.0,-1.2,4.3,0.5,-0.1,.,.
O=C(/C=C1\C(=O)Nc2ccccc21)/C=C1\C(=O)Nc2ccccc21,.,.,24.7*,22.3,.,13.7,73.7*,15.7*
COC(=O)N(C)C[C@@H]1OCc2cnnn2CCCC(=O)N([C@@H](C)CO)C[C@H]1C,.,.,-1.6,.,.,5.1,.,.
COC(=O)C12OCC34C(CC5C(C)=C(O)C(=O)CC5(C)C3C(O)C1O)OC(=O)C(OC(=O)C=C(C)C)C24 (stereo not given),.,.,27.8*,-14.9,.,-10.5,25.4*,-5.0
Cc1[nH]c(=S)c(C#N)c2c1CCCC2,0.4,-9.9,27.2*,-8.9,0.0,1.7,-9.0,-5.8
N#CC1=C(N)Oc2cc(O)c(Cl)cc2C1c1cccnc1 (stereo not given),0.6,.,30.8*,5.5,-0.1,9.1,-0.9,3.7
Cc1cc(C)c(S(=O)(=O)N(C)c2ccccc2)c(C)c1,1.4,14.8,33.8*,10.0,1.2,-5.6,-4.0,-2.0
